# Test results: the supplement of paper PMC7156485
# ± gives the standard deviation of the averaged measurements.
# What was measured:
# Conditions in all cases: concentration: 10 µM; 24 h
# HCC1569 [1] = experiment: cell number relative to DMSO (% of DMSO); higher = more cells (less growth inhibition / toxicity)
# Outline: (§1)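 After 24 h at 37 °C with compounds at 10 µM, in triplicate, HCC1569 and TDF cells were fixed with 3.7% formaldehyde. Immunostaining used a rabbit anti-H1.0 antibody and an AlexaFluor 647 secondary, with DAPI, and six fields per well were imaged at ×10. H1.0 nuclear intensity or cell number is presented as percent of the plate control, from the median of replicates, with HCC1569 values smoothed for positional effects.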
# TDF [2] = experiment: as above
# Outline: as §1
# TDF [3] = experiment: H1.0 immunofluorescence intensity relative to DMSO (% of DMSO); higher = stronger H1.0 induction, active = 120 or more
# Outline: as §1
# HCC1569 [4] = experiment: H1.0 immunofluorescence intensity relative to DMSO (% of DMSO); higher = stronger H1.0 induction, active = 140 or more
# Outline: as §1
# 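For H1.0 immunofluorescence intensity relative to DMSO in this document: TDF is a line of transformed human dermal fibroblasts of mesenchymal origin.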
# 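For cell number relative to DMSO in this document: TDF denotes transformed human dermal fibroblasts of mesenchymal origin.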
Compound,cell number (HCC1569 [1]),cell number (TDF [2]),H1.0 immunofluorescence intensity (TDF [3]),H1.0 immunofluorescence intensity (HCC1569 [4])
CC1=C(C)C(=O)C(CCCCC#CCCCC#CCO)=C(C)C1=O,99.09 ± 0.2,85 ± 1.8,104 (inactive),103 (inactive)
O=C(O)c1cc(=O)cc(C(=O)O)[nH]1 [Chelidamic acid],98.8,109,90 (inactive),96.3 (inactive)
CC1C(=O)N=C2Nc3cccc(Cl)c3CN21 (centres undefined) [Quazinone],111,106,94.9 (inactive),96.3 (inactive)
COc1cc2c(Nc3ccc(Br)cc3F)ncnc2cc1OCC1CCN(C)CC1 [Vandetanib],54.4,65.4,108 (inactive),142 (active)
CSc1ccc(C(=O)c2[nH]c(=O)[nH]c2C)cc1 [Enoximone],107,109,96.3 (inactive),105 (inactive)
CN1CCN(CCCCN2C(=O)CN(/N=C/c3ccc(-c4ccc(Cl)cc4)o3)C2=O)CC1.Cl.Cl,98.2,102,92.6 (inactive),115 (inactive)
